Assay outcomes (PubChem)
An excerpt weighted towards active compounds, which were near 2.8% of everything screened.
SNCA expr inh: Primary qHTS assay for inhibitors of alpha-synuclein gene (SNCA) expression | Potency, µM (titrated, usually from 57.2 µM), most hits filed as inhibitors | 0.17% of 140,000 active | HEK-293 SNCA-luciferase knock-in, luminescence, 24 h; note: nearly all actives have a fitted effect of over 45% in size
KDM5B inhibitor: Primary screen for KDM5B Histone Demethylases FDH-coupled qHTS; AID 1347165, 2019; KDM5B demethylase, FDH-coupled NADH fluorescence (FDH is formaldehyde dehydrogenase); 2.6% of 220,000 active; Potency, µM (titrated, usually from 57.7 µM), most hits filed as inhibitors; Lysine-specific demethylase 5B (Homo sapiens), Q9UGL1; note: nearly all actives have a fitted effect of over 70% in size
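KDM5BΔAP (200 nM final) in 50 mM HEPES pH 7.5, 0.01% Tween-20 was preincubated 10 min at RT with compound over a concentration range. Substrate mix (H3K4me3 12.5 µM, α-KG 25 µM, Fe²⁺, ascorbate, NAD⁺, FDH) was added, and NADH fluorescence change over 30 min gave dose-response curves.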
SNCA viab count: GF-AFC viability counterscreen for inhibitors of alpha-synuclein gene (SNCA) expression | 0.12% of 150,000 active | Potency, µM (highest dose often 57.1 µM), most hits filed as cytotoxic | HEK-293-SNCA-luc viability, GF-AFC fluorescence, 24 h; note: nearly all actives have a fitted effect of over 30% in size
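Cytotoxicity counterscreen: after 24 h compound treatment of genome-edited SNCA-luciferase HEK-293 cells, live-cell protease substrate GF-AFC read by fluorescence after 30 min; activity scaled between DMSO (0%) and medium-only (-100%), curves Hill-fitted.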
IP6K1 inh: Primary qHTS assay for small molecule inhibitors of Inositol hexaphosphate kinase 1 (IP6K1). Inositol hexakisphosphate kinase 1 (Homo sapiens), Q92551. IP6K1 kinase, ADP-Glo luminescence, 2 h; hits give low values. activity change, % (series mostly up to about 58 µM). 0.81% of 140,000 active; in the data active = activity change below about -25%
Target sequence (Q92551 whole entry, looked up): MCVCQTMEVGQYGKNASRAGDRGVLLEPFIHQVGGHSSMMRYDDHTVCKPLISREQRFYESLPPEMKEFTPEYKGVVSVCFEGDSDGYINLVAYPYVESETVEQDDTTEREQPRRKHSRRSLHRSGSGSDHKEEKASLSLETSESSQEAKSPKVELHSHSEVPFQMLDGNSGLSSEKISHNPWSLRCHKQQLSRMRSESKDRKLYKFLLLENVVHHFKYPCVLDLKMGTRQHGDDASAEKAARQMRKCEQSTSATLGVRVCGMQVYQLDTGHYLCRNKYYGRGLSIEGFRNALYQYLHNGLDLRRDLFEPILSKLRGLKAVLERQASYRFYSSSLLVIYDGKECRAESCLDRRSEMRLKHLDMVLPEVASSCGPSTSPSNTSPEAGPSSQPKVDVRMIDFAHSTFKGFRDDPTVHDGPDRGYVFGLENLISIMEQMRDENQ
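ADP-Glo luminescence measures ADP made by human IP6K1 during a 2 h RT reaction with ATP/IP6 (mix at 1.3 mM/130 uM); top library doses 57.5 and 19.1 uM final.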
Each line names hits and unclear results; the compound was inactive in the other large screens; ! = a repeat was not active. Unless noted, calls come from the whole dose curve; as a rule, active = well fitted curve in the direction sought with a large enough effect; inconclusive = small, poorly fitted or top-dose-only effect, or another doubt; inactive = no such curve, though single readings can be large; an effect the other way counts as inactive or inconclusive.

c1csc(-c2nc3ccncc3[nH]2)c1	KDM5B inhibitor 32µM
c1ccc(CN2CCNc3cc(-c4cccnc4)ncc3C2)cc1	KDM5B inhibitor 32µM
COC(=O)[C@@H]1Cc2c([nH]c3ccccc23)[C@H]2C[C@@H](NCCNC(C)=O)C[C@@H](c3ccccc3)N21	KDM5B inhibitor 8.9µM
CC1(C(=O)N2CCC(c3ccccc3)CC2)CCOCC1	SNCA expr inh inconclusive
CCCOc1ccc(C(=O)N2C[C@H](c3cccc(OC)c3)[C@@H](N)C2)cc1Cl	none
O=C(c1ccc(F)cc1)N1CCC(C(=O)N2CCC(N3CCOC3=O)CC2)CC1	none (no result: KDM5B inhibitor)
COc1ccccc1-n1c(=O)n(CC(=O)NC(C)c2ccccc2)c(=O)c2c(C)cc(C)nc21 (configuration not stated)	none (no result: SNCA expr inh, SNCA viab count, IP6K1 inh)
O=C(NCc1ccncc1)c1nc(-c2cccnc2)c2cnccn12	KDM5B inhibitor inconclusive
COc1ccccc1Nc1ncc2c(n1)CN(C(=O)Cc1ccc3c(c1)OCO3)CCN2	KDM5B inhibitor inconclusive
Cc1nn(CN2CCN(S(=O)(=O)c3c(Cl)cccc3Cl)CC2)c(=O)c2ccccc12	none (no result: SNCA expr inh, SNCA viab count, IP6K1 inh)
O=C(NCc1ccc(F)cc1)c1ccc2nnc(-c3ccc(C(F)(F)F)cc3)n2c1	none (no result: KDM5B inhibitor)
Cn1c(=O)c2c(ncn2CC(=O)N(CCc2cccs2)Cc2cccs2)n(C)c1=O	none (no result: SNCA expr inh, SNCA viab count, IP6K1 inh)
Cc1cn2nc(C(=O)NCc3ccc(Cl)cc3)cc2c(N(C)Cc2ccccc2)n1	KDM5B inhibitor 14µM
Cc1c(-c2ccccc2)[nH]c2c(CNC(=O)CN3C(=O)CNC3=O)cc(Cl)cc12	KDM5B inhibitor inconclusive
C=CCn1cnnc1SCc1cc(=O)oc2cc(C)c(C(C)C)cc12	none (no result: SNCA expr inh, SNCA viab count, IP6K1 inh)
CN(C)Cc1nnc(C2CCN(C(=O)c3nc(N)nc4c3CCCC4)CC2)n1C	KDM5B inhibitor 25µM
Fc1ccc2cnc(N3CCC(N[C@H]4C[C@@H]5OCC[C@H]45)CC3)nc2c1	KDM5B inhibitor 25µM
NC(=O)C1(C(=O)NCc2nc(-c3cccc(F)c3)c(-c3ccccn3)[nH]2)CC1	none
O=C(NC1CCN(c2cc(-c3cccs3)[nH]n2)C1)c1cccc(OC(F)(F)F)c1 (configuration not stated)	KDM5B inhibitor 5µM
O=c1c2nc(-c3cccnc3)ccc2ncn1-c1ccc(F)cc1F	none
CCn1cc(-c2cc3c(cn2)CN(Cc2cccnc2)CCN3)cn1	KDM5B inhibitor 32µM
O=C(Nc1ccc2oc(-c3cccc(F)c3)nc2c1)c1ccc2ccccc2c1	none
CN(C(=O)c1ccc(-c2nnc3ccc(NC(=O)C4CCC4)cn23)cc1)C1CCCCC1	KDM5B inhibitor inconclusive
CCC(C(=O)c1ccccc1)n1c(N2CCOCC2)nc2c1c(=O)n(C)c(=O)n2C (configuration not stated)	none (no result: SNCA expr inh, SNCA viab count, IP6K1 inh)
O=C(c1nc(-c2ccc(F)cc2)c2ccccn12)N1CCCC1	none
Cn1cc(NC(=O)C2CC(=O)N(c3n[nH]c4cccc(F)c34)C2)cn1 (configuration not stated)	none
CCS(=O)(=O)Nc1ccc(C(=O)N2CCN(C(C)=O)CC(O)C2)cc1 (configuration not stated)	none
O=C(Cc1ccccn1)NC1CCN(c2nc3ncccc3o2)CC1	KDM5B inhibitor 25.1µM!
Cn1nc(C(=O)Nc2ccc(Br)cc2F)c2c1-c1ccsc1CC2	none (no result: SNCA expr inh, SNCA viab count, IP6K1 inh)
Cc1cccc(CN2CCCCCNC(=O)CC2c2ccccc2)c1 (configuration not stated)	none
CN(c1ccccc1)c1cc(=O)c2ccnc(-c3ccncc3)c2o1	none
O=C(c1cc2c(s1)CN(C1CCCC1)C2)N1CCCN(c2ncccn2)CC1	KDM5B inhibitor 6.3µM
Cn1ncc2c(C(=O)NCCCc3ccccc3)cc(-c3ccc(Cl)cc3)nc21	none (no result: KDM5B inhibitor)
COc1cccc(-c2ncc(CNC(=O)[C@H]3CC[C@@H](N)C3)s2)c1	KDM5B inhibitor 25.1µM
CC(Cc1ccncc1)Nc1nccc(-c2cnn(-c3ccccc3F)c2)n1 (configuration not stated)	KDM5B inhibitor 28µM
Cc1ccc(F)cc1S(=O)(=O)N[C@@H]1CCN(Cc2ccc(OC(C)C)cc2)C1	SNCA viab count 9.5µM (no result: SNCA expr inh, KDM5B inhibitor)
Fc1ccc(Cc2nc3nccc(-c4ccccc4)n3n2)cc1	KDM5B inhibitor 28µM
O=c1[nH]nc(Sc2ncc([N+](=O)[O-])s2)n1-c1ccc2c(c1)OCCO2	SNCA expr inh inconclusive, SNCA viab count 24µM (no result: KDM5B inhibitor, IP6K1 inh)
Cc1cc(CNC(=O)C2(C(N)=O)CC2)c2[nH]c(-c3ccccc3)c(C)c2c1	SNCA expr inh inconclusive, KDM5B inhibitor 28µM
OCC1CCN(Cc2cc3cc4c(cc3nc2-c2ccc(Cl)cc2)OCO4)CC1	KDM5B inhibitor inconclusive
O=C(NCc1ccc2c(c1)CCN2C(=O)c1ccc(F)cc1)c1c(F)cccc1F	none
CCCN1CCCC2(Cc3ccccc3CN(C(C)=O)C2)C1 (configuration not stated)	none
Cc1nc(CN2CC3(CCN(C)C3)c3cc(C(=O)NCCc4ccccc4)ccc32)cs1 (configuration not stated)	KDM5B inhibitor 28µM
C[C@@H](Nc1ccc(-c2nc(CCCc3ccccc3)no2)cn1)C(N)=O	KDM5B inhibitor inconclusive
O=C(Nc1ccc2c(c1)OCO2)C1CCCN(c2cnn(Cc3ccccc3)c(=O)c2)C1 (configuration not stated)	KDM5B inhibitor inconclusive, SNCA viab count inconclusive
CCCn1cc2c3c(cccc31)CN(C(=O)COc1ccc(F)cc1)CC2	KDM5B inhibitor 32µM
Cc1ccc([S+](=O)([O-])N2CC(=O)N(Cc3ccc(Cl)cc3)CC(O)C2)cc1 (configuration not stated)	none (no result: SNCA expr inh, KDM5B inhibitor, SNCA viab count)
O=C(NCc1ccccc1F)C1CN(C2CCCC2)C(=O)N1 (configuration not stated)	none (no result: KDM5B inhibitor)
Cc1nc(CNC(=O)c2ccc3oc(-c4cccc(F)c4)nc3c2)cs1	KDM5B inhibitor 20µM
COc1ccc(Nc2ccc3c(n2)CN(Cc2ccc(C(F)(F)F)cc2)C(=O)CO3)cn1	SNCA expr inh inconclusive, KDM5B inhibitor 11.2µM
CCN1CC(Nc2ccc(-c3nc(CCCc4ccccc4)no3)cn2)CC1=O (configuration not stated)	KDM5B inhibitor 28µM
O=C(c1cccc(Cl)c1)N1Cc2ccccc2CC2(CCCN2Cc2ccncc2)C1 (configuration not stated)	KDM5B inhibitor 50µM
Cc1ccccc1CNC[C@H]1Cn2cc(-c3ccccc3)nc2CO1	none
CCC(=O)N1N=C(c2ccccc2C)CC1c1ccc2nccnc2c1 (configuration not stated)	none (no result: SNCA expr inh, SNCA viab count, IP6K1 inh)
COC[C@@H]1CCCN1Cc1cc2cc3c(cc2[nH]c1=O)OCO3	KDM5B inhibitor 28µM
CN1CCC2(C1)CN(Cc1ccccc1)c1ccc(C(=O)NCC3CC3)cc12 (configuration not stated)	KDM5B inhibitor 35µM
CN1CCC2(C1)CN(CC1CC1)c1ccc(C(=O)NC3CCCCC3)cc12 (configuration not stated)	KDM5B inhibitor 40µM
O=C1NC2(CCCN(Cc3ccc(OC(F)(F)F)cc3)C2)COc2ccccc21 (configuration not stated)	KDM5B inhibitor 35.5µM
